A short description of assay [1]: qHTS assay for small molecule agonists of the p53 signaling pathway (AID 651631; calls by dose curve; note: nearly all actives have a fitted effect of over 15% in size). The gist of the method: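 Quantitative high-throughput format: 4,000 p53RE-bla HCT-116 cells/well, 5 h pre-incubation, 16 h compound exposure at 37 °C, 2 h room-temperature substrate step, fluorescence intensity measured.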
In general terms: qHTS replaces the single test concentration by a dilution series.

Assay [2] is described as follows: qHTS assay for small molecules that induce genotoxicity in human embryonic kidney cells expressing luciferase-tagged ATAD5 (AID 651632). Note: nearly all actives have a fitted effect of over 15% in size. The gist of the method: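 Cells were seeded at 2,000 per well, dosed with compound, and incubated 16 hr at 37C in 5% CO2. Luciferase activity was then quantified after a 30 min room-temperature incubation with Amplite.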
Assay [3] can be described thus: qHTS assay for small molecule agonists of the p53 signaling pathway - cell viability (AID 651633; calls by dose curve;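 note: p53RE-bla HCT reporter cells with a stable beta-lactamase p53 reporter; nearly all actives have a fitted effect of over 30% in size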). The gist of the method:
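p53RE-bla cells, seeded at 4,000 per well and rested 5 h at 37 C/5% CO2, received compounds in DMSO for 16 h at 37 C. CellTiter-Glo was then added, and luminescence was read after 30 min at room temperature to gauge cytotoxicity.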

Assay [4] can be described thus: qHTS assay for small molecules that induce genotoxicity in human embryonic kidney cells expressing luciferase-tagged ATAD5 - cell viability (AID 651634; calls by dose curve; note: nearly all actives have a fitted effect of over 25% in size; note: potency is the fitted concentration of half-maximal effect). The gist of the method:
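Cells (HEK293T, luciferase-tagged ATAD5) are seeded at 2,000 per well, dosed with compound or DMSO vehicle, and incubated 15.5 hr at 37C and 5% CO2. CellTiter-Fluor is added for 30 min before fluorescence is measured.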

Assay [5] can be described thus: qHTS assay for small molecule disruptors of the mitochondrial membrane potential - cell viability (AID 720634; calls by dose curve;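 note: human HepG2 liver cancer cells; nearly all actives have a fitted effect of over 20% in size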). The gist of the method: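 Cytotoxicity was measured by ATP quantitation in HepG2 wells that had first been treated with compound for 1 hr and stained with m-MPI dye; CellTiter-Glo incubation was 30 min at room temperature.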
The nature of assay [6]: qHTS assay for small molecule disruptors of the mitochondrial membrane potential (AID 720635). Note: potency is the fitted concentration of half-maximal effect. The gist of the method: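 HepG2 cells (2,000/well) attached overnight at 37C, then took compound for 1 hr at 37C, 5% CO2. Mito-MPS dye was added for 30 min; fluorescence was read at 490/535 nm (monomers) and 540/590 nm (aggregates).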
Assay [7] in a line: qHTS assay to test for compound auto fluorescence at 590 nm (red) in HepG2 cells (AID 720674). A digest of the protocol: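 Intrinsic compound fluorescence in the red window (Ex/Em 540/590 nm) is measured in attached HepG2 cells exposed for 1 hr, DMSO vehicle as baseline, benchmarked to Rose Bengal sodium.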
Assay [8] can be described thus: qHTS assay to test for compound auto fluorescence at 535 nm (green) in HepG2 cells (AID 720675).
A short description of assay [9]: qHTS assay to test for compound auto fluorescence at 460 nm (blue) in HEK293 cells (AID 720678). The gist of the method:
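HEK293 cells (2,000 per well, medium with 10% dialyzed FBS) attached for 4-5 hr at 37C, then received compound and stood overnight at 37C, 5% CO2. Blue fluorescence was read at Ex/Em 405/460 nm and expressed relative to triamterene.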

Assay [10] is described as follows: qHTS assay to test for compound auto fluorescence at 590 nm (red) in HEK293 cells (AID 720679). A digest of the protocol: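 HEK293 cells (2,000/well, medium with 10% dialyzed FBS) attached for 4-5 hr at 37C, received 23 nL compound and were incubated overnight at 37C, 5% CO2. Red fluorescence was then read at 540/590nm Ex/Em, referenced to Rose Bengal sodium.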

Assay [11] in a line: qHTS assay to test for compound auto fluorescence at 535 nm (green) in HEK293 cells (AID 720680).
Assay [12] can be described thus: qHTS assay to test for compound auto fluorescence at 460 nm (blue) in HEK293 cell free culture (AID 720681). The gist of the method: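 Test compounds were pinned into cell-free culture medium (DMEM with 10% FBS) and fluorescence was read directly at Ex/Em 405/460 nm. Signals were expressed as fluorescence equivalents of triamterene, with DMSO vehicle as control.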

The nature of assay [13]: qHTS assay to test for compound auto fluorescence at 535 nm (green) in HEK293 cell free culture (AID 720682). The gist of the method:
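Measurement is a direct plate read of green fluorescence (485 nm in, 535 nm out) after compound addition to serum-supplemented DMEM lacking cells, with fluorescein used to express intensities.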

Assay [14] is described as follows: qHTS assay to test for compound auto fluorescence at 590 nm (red) in HEK293 cell free culture (AID 720683). The gist of the method:
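Tox21 10K library compounds were pinned into cell-free DMEM with 10% FBS and fluorescence was read at excitation 540 nm. Activity is expressed as Rose Bengal sodium equivalency.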

Assay [15] in a line: qHTS assay to test for compound auto fluorescence at 590 nm (red) in HepG2 cell free culture (AID 720684). A digest of the protocol: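 Readout: intrinsic compound fluorescence at 590 nm emission after 540 nm excitation, scaled to Rose Bengal sodium. Matrix was cell-free MEM with 10% FBS; DMSO vehicle wells served as control.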
Assay [16] is described as follows: qHTS assay to test for compound auto fluorescence at 460 nm (blue) in HepG2 cell free culture (AID 720685). A digest of the protocol: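 Cell-free plates of MEM plus 10% FBS received 23 nL compound or DMSO vehicle; blue-channel (405/460 nm) intensity scored against triamterene as reference fluorophore.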
A short description of assay [17]: qHTS assay to test for compound auto fluorescence at 535 nm (green) in HepG2 cell free culture (AID 720686).
The nature of assay [18]: qHTS assay to test for compound auto fluorescence at 460 nm (blue) in HepG2 cells (AID 720687). The gist of the method:
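Cells (2,000/well in MEM with 10% FBS) attached overnight at 37 C, then were exposed to compound or DMSO for 1 hr at 37 C, 5% CO2. Fluorescence read at Ex/Em 405/460 nm, expressed as triamterene-equivalent signal.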

For assay [19], the target named is Glucocorticoid receptor (Homo sapiens) (UniProt P04150). The assay can be described thus: qHTS assay to identify small molecule agonists of the glucocorticoid receptor (GR) signaling pathway (AID 720691; active = well fitted activation curve with a large enough effect in the signal ratio in the repeat runs, not every such curve was filed as active; the % refers to the signal ratio). The note with it: GR-bla HeLa, beta-lactamase reporter ratio, 18 h; activation: at 62.4 µM (top of the series) unless noted. A digest of the protocol:
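Steps: seed GR-bla HeLa cells, incubate 4 h at 37 C/5% CO2; pin-transfer DMSO-dissolved compounds; incubate 18 h at 37 C; add LiveBLAzer B/G FRET substrate; after 2 h at room temperature, measure fluorescence.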

Assay [20] has the same target. The assay can be described thus: qHTS assay to identify small molecule antagonists of the glucocorticoid receptor (GR) signaling pathway (AID 720692; active = well fitted inhibition curve with a large enough effect in the signal ratio in the repeat runs, not every such curve was filed as active; the % refers to the signal ratio). The gist of the method: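 Antagonism was scored as loss of dexamethasone-driven (5 nM final) reporter signal in HeLa cells bearing a glucocorticoid response element–beta-lactamase construct, after 18 h compound exposure at 37 C and 2 h FRET substrate loading.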

The structures appear in SMILES notation. Unmarked numbers belong to inactive results. Results filed as inconclusive are left out. Active and inactive are the calls of the source. Unless noted, calls come from the whole dose curve; as a rule, active = well fitted curve in the direction sought with a large enough effect in the repeat runs; inconclusive = weak or mixed curves; inactive = no such curve, though single readings can be large; an effect the other way counts as inactive or inconclusive.

Sequence of Glucocorticoid receptor (Homo sapiens) (P04150 whole entry, looked up): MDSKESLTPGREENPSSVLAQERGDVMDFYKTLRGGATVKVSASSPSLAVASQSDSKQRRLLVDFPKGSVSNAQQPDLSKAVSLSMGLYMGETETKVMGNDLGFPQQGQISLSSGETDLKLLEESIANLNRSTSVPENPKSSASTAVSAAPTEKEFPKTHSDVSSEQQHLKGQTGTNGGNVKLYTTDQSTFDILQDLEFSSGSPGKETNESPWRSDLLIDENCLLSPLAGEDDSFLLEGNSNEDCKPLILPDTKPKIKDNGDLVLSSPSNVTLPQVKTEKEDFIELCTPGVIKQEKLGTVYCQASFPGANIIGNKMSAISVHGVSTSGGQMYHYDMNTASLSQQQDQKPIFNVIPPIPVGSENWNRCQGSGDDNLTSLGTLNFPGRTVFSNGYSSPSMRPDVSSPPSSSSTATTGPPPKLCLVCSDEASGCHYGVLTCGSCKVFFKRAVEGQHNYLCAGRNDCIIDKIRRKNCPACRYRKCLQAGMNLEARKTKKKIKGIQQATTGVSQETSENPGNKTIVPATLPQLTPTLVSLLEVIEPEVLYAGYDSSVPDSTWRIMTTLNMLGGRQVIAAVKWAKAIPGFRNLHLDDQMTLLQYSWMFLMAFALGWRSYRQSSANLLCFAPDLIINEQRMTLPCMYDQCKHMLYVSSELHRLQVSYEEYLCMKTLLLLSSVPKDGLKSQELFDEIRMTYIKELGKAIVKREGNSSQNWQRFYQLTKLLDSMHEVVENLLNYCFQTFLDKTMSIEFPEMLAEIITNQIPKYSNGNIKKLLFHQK

In the case of `O=C1CCC(=O)O1`, the Potency entry in assay [1], in [2], in assay [3], in assay [4], in [5] and in assay [6] was “inactive” in each case. For the same molecule, the Potency entry in assay [7], in [8], in [10], in [14], in assay [15] and in assay [17] was “inactive” throughout. The Potency entry in assay [19] is “inactive”. In addition, the call in assay [9], in [11], in assay [12], in assay [13], in [16] and in assay [18] was inactive.

As for `Cc1ccc(N=Nc2c(O)c(C(=O)O)cc3ccccc23)c(S(=O)(=O)O)c1`, the Potency result in assay [1], in [2], in assay [3], in assay [5], in assay [7] and in assay [8] was “inactive” throughout. Also, the Potency result in [10], in [14], in assay [15] and in assay [17] was “inactive” throughout. Also, the Potency in assay [4] was 11.8 µM (active). In addition, the molecule was classed as inactive in assay [9], in assay [11], in [12], in assay [13], in assay [16] and in assay [18].

As for `O=[N+]([O-])c1ccc(NCCO)c(OCCO)c1`, the Potency result in [1], in assay [2], in assay [3], in assay [5], in assay [6] and in assay [7] was “inactive” each time. For the same molecule, the Potency result in assay [8], in [10], in assay [14], in assay [15], in assay [17] and in [19] was “inactive” in each case. Further, the Potency result in assay [20] was “inactive”. For the same molecule, the Potency in assay [4] was 61.2 µM (active). For the same molecule, the molecule was called inactive in assay [9], in assay [11], in [12], in assay [13], in assay [16] and in assay [18].

With `OC[C@H]1O[C@@H](OCCc2ccc(O)cc2)[C@H](O)[C@@H](O)[C@@H]1O`, the Potency entry in assay [1], in assay [2], in [3], in [4], in assay [5] and in assay [6] was “inactive” each time. Moreover, the Potency entry in [7], in assay [8], in assay [10], in [14], in [15] and in assay [17] was “inactive” throughout. Besides, in assay [19], the Potency result is “inactive”. Besides, the call in assay [9], in [11], in assay [12], in assay [13] and in assay [18] was inactive.

Take `c1ccc(-c2ccccn2)nc1`: the Potency entry in assay [1], in assay [2], in assay [3], in [4], in assay [5] and in assay [6] was “inactive” each time. For the same molecule, the Potency entry in assay [7], in [14], in assay [15], in [17] and in assay [19] was “inactive” each time. The outcome in [9], in assay [11], in assay [12], in assay [16] and in assay [18] was inactive.

Regarding `CCCCC(CC)CN1C(=O)C2C3C=CC(C3)C2C1=O` (stereo not drawn), the Potency result in assay [1], in assay [2], in assay [3], in assay [4], in assay [5] and in assay [7] was “inactive” in each case. The Potency entry in [8], in assay [10], in assay [15], in assay [17] and in assay [19] was “inactive” each time. Further, in assay [6], the Potency was 6.11 µM (active). Also, the call in assay [9], in [11], in assay [12], in assay [13], in [16] and in assay [18] was inactive.

Values taken from PubChem BioAssay (Tox21).
